This note sets out measurements from PubChem BioAssay (NCI).

Test systems include EKVX NSCLC; SN12C renal; UO-31 renal; TK-10 renal; ACHN renal; CAKI-1 renal; CCRF-CEM leukemia; MOLT-4 leukemia; SR leukemia; A498 renal.
Common to all, as to assay: NCI-60 one-dose screen, 48 h (100 = growth as untreated, 0 = no growth, -100 = all killed)
What all share (settings): 10 µM unless noted

About 83,000 compounds went through this panel and 20% of them were active in at least one assay; those are over-represented in the sample as a whole.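 Negative percent growth values reflect cell death: -40 means 40% of the cells present at the start died, and -100 means all died.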 A number with no mark means an inactive call. Calls of active or inactive are those of the source. The calls were made as follows: active = growth percent below 10; inactive = the rest.

In the case of `COC(=O)c1c2c(c(C)[n+]([O-])c1C)C(=O)C(NCc1ccc(F)c(F)c1)=CC2=O`, the growth in the experiment on EKVX NSCLC is 13%; in the experiment on SN12C renal, 1.1% (active); in the experiment with UO-31 renal it was 58.8%; in the experiment with TK-10 renal, 85.5%; in the experiment with ACHN renal, 22.1%; in the experiment on CAKI-1 renal it was 43%. Also, the growth was 21.5% in the experiment with CCRF-CEM leukemia, 8.41% (active) with MOLT-4 leukemia and 20.4% in the experiment with SR leukemia.

In the case of `NC(=O)CSc1nc(-c2ccc(F)cc2)cc(-c2ccco2)n1`, the growth is 95.8% with EKVX NSCLC; 101% in the experiment on SN12C renal; 75.2% in the experiment with UO-31 renal; 129% in the experiment with TK-10 renal; 85.7% in the experiment with CAKI-1 renal; 103% with A498 renal. The growth in the experiment with CCRF-CEM leukemia was 107%; in the experiment with MOLT-4 leukemia, 97.9%; in the experiment with SR leukemia it was 94.5%.

As for `O=c1oc2ccc(I)cc2c(=O)n1-c1ccc(I)cc1F`, the growth was 9.77% (active) with EKVX NSCLC; 4.52% (active) with SN12C renal; 8.63% (active) in the experiment on UO-31 renal; 11.3% with TK-10 renal; -20.2% (active) in the experiment on CAKI-1 renal; -73.3% (active) in the experiment with A498 renal. The growth is 6.91% (active) in the experiment on CCRF-CEM leukemia and -35.6% (active) in the experiment on MOLT-4 leukemia.

For the compound `O=c1c2cc(F)ccc2sc2c(Nc3ccncc3)nc3ccccc3c12`, the growth with EKVX NSCLC is 35.8%; in the experiment with SN12C renal, 90%; with UO-31 renal it was -83.3% (active); with TK-10 renal, 78.6%; with CAKI-1 renal, 82.5%; in the experiment on A498 renal it was 63.9%. The growth is -27.4% (active) in the experiment on CCRF-CEM leukemia, -36.9% (active) with MOLT-4 leukemia and -4.43% (active) with SR leukemia.

Turning to `CC[C@H](C)[C@@H](C(=O)OC)n1cc(CNC(=O)[C@@H](Cc2ccccc2)NC(=O)OCc2ccccc2)nn1`, the growth in the experiment with EKVX NSCLC was 92.6%; in the experiment on SN12C renal, 94.6%; in the experiment on UO-31 renal, 76.7%; in the experiment with TK-10 renal it was 101%; with CAKI-1 renal, 83.4%; in the experiment with A498 renal, 83.3%. The growth in the experiment on CCRF-CEM leukemia was 85.1%; in the experiment with MOLT-4 leukemia, 69.1%.

As to `CCOC(=O)c1sc(-c2ccc(OS(=O)(=O)C[C@]34CCC(CC3=O)C4(C)C)c(C=O)c2)nc1C`, the growth is 36.5% in the experiment with EKVX NSCLC; 28.7% in the experiment with SN12C renal; 29% in the experiment on UO-31 renal; 5.83% (active) in the experiment on TK-10 renal; 0.933% (active) in the experiment on CAKI-1 renal; -2.42% (active) with A498 renal. The growth is 11.7% in the experiment on CCRF-CEM leukemia, 4.72% (active) in the experiment with MOLT-4 leukemia and 21.2% in the experiment on SR leukemia.

As for `C=C[C@@H]1CCC/C=C/[C@@H]2C[C@H](O)C[C@H]2[C@H](O)/C=C/C(=O)O1`, the growth was 16.9% in the experiment on EKVX NSCLC; 13.3% with SN12C renal; 6.14% (active) in the experiment with UO-31 renal; 15.5% with TK-10 renal; 10.4% in the experiment on CAKI-1 renal; -17.9% (active) in the experiment with A498 renal. Also, the growth with CCRF-CEM leukemia is 12.6%; in the experiment with MOLT-4 leukemia, -9.66% (active); with SR leukemia, -15.1% (active).

On to `CCCCCCCCCCCCCCn1cc(C2=C(c3coc4ccc(OC)cc34)C(=O)NC2=O)c2ccccc21`, for which the growth with EKVX NSCLC was 90.9%; with SN12C renal it was 100%; in the experiment with UO-31 renal, 83.5%; in the experiment with TK-10 renal, 102%; in the experiment on ACHN renal it was 102%; in the experiment with CAKI-1 renal, 88.8%. In addition, the values for the growth in the experiment on CCRF-CEM leukemia, with MOLT-4 leukemia and in the experiment with SR leukemia were 101%, 118% and 111%, respectively.

For `COc1ccc(C2=NN(/C=C3\SC(=O)NC3=Nc3ccc(F)cc3)C(c3ccc(F)cc3)C2)cc1` (centres undefined), the growth with EKVX NSCLC is 82.2%; in the experiment with SN12C renal, 98.3%; in the experiment on UO-31 renal, 73.4%; in the experiment on TK-10 renal it was 87.9%; in the experiment with CAKI-1 renal, 89.1%; in the experiment with A498 renal, 93.8%. The figures for the growth in the experiment with CCRF-CEM leukemia, in the experiment with MOLT-4 leukemia and in the experiment with SR leukemia were 102%, 98.4% and 106%, respectively.

For the compound `CC[C@@H](C)[C@H](NC(=O)Cn1cc(CNC(=O)[C@@H](NC(=O)OCc2ccccc2)C(C)C)nn1)C(=O)O`, the growth with EKVX NSCLC was 100%; with SN12C renal, 97.1%; in the experiment on UO-31 renal it was 95.1%; in the experiment on TK-10 renal, 112%; in the experiment with CAKI-1 renal, 88.4%; in the experiment with A498 renal, 98.9%. The growth is 106% in the experiment with CCRF-CEM leukemia, 109% in the experiment with MOLT-4 leukemia and 101% with SR leukemia.

As for `C#CCn1cc(C=C2C(=O)NC(=O)NC2=O)c2cc(Cl)ccc21`, the growth in the experiment with EKVX NSCLC was 90.9%; with SN12C renal, 81.3%; in the experiment on UO-31 renal, 67.5%; with TK-10 renal it was 118%; in the experiment on CAKI-1 renal, 72%; in the experiment on A498 renal, -53.3% (active). Further, the growth in the experiment with CCRF-CEM leukemia was 82.2%; in the experiment with MOLT-4 leukemia, 77.9%.

As to `CCN1C(=O)N(c2ccccc2)C2Nn3c(s/c(=C4\C(=O)N(C(C)C)c5ccccc54)c3=O)=NC21` (centres undefined), the growth in the experiment with EKVX NSCLC was 97.8%; with SN12C renal, 102%; with UO-31 renal it was 79.9%; in the experiment on TK-10 renal, 122%; with ACHN renal it was 108%; with CAKI-1 renal, 86.9%. In addition, the growth in the experiment on CCRF-CEM leukemia is 103%; with MOLT-4 leukemia, 107%; in the experiment on SR leukemia it was 108%.

Consider `Cc1cccc2c(=O)c3c(sc12)c(NCCCNCCO)nc1ccccc13`, for which the growth with EKVX NSCLC is 53.5%; with SN12C renal, 44.6%; with UO-31 renal, 34.8%; with TK-10 renal it was 49.5%; in the experiment with ACHN renal, 9.89% (active); in the experiment on CAKI-1 renal it was 24.8%. For the same compound, the growth with CCRF-CEM leukemia is 15%; in the experiment with MOLT-4 leukemia it was -34% (active); with SR leukemia, -27.3% (active).
